Most compounds without a hit are left out; they make up all but 7.3% or so of the library.
HCMV inh: human cytomegalovirus inhibition; HFF cells, HCMV-luciferase reporter, 72 h; stronger effect = lower value; activity change, negative = inhibition, % at 57.5 µM; hit rate 4.5% among 410,000; in the data active = activity change below about -60%; inconclusive = no clear call, values can overlap the other calls; inactive = above about -39%
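HFF cells seeded 16 h at 37C, treated with compounds, infected with luciferase-reporter HCMV at MOI 1 PFU/cell; luciferase read at 72 h post infection, normalized to buffer-only and Salinomycin controls.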
HCV inhibitor: HCV inhibition | AID 651820 | Huh7.5.1 HCVcc-Cre infection, luciferase reporter, 44 h | Potency, µM (series often up to 41.8 µM), without a hit: at the top dose activity change, negative = inhibition, usual class: inhibitors | hit rate 3.4% among 340,000; active = well fitted inhibition curve with a large enough effect; inconclusive = small, poorly fitted or top-dose-only effect, or another doubt; inactive = no such curve, though single readings can be large or run the other way; also: potency is read from the fitted curve at half-maximal effect
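Infectious HCVcc-Cre (~0.5 moi) was added to cells just after compound, with cells seeded 4 h earlier at 1,000 per well. Luciferase activity after 44 h culture reported infection; substrate was incubated 15 min at room temperature before reading.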
Vaccinia mCherry: inhibitors of vaccinia virus infection (mCherry reporter signal). AID 720579. hit rate 0.63% among 310,000. Vaccinia virus mCherry reporter infection, fluorescence. Potency, µM (series often up to 36.5 µM), inactives show at the highest dose activity change, negative = inhibition, actives largely listed as inhibitors; calls by dose curve; tested in A549 cells; also: potency is read from the fitted curve at half-maximal effect; nearly all actives have a fitted effect of over 35% in size
FMDV antiviral: antivirals against foot and mouth disease virus | FMDV antiviral cell-based qHTS | AID 1159524 | Potency, µM (highest dose often 57.9 µM), for the others: at the top dose activity change, negative = inhibition, hits mostly inhibitors | hit rate 1.2% among 410,000; calls by dose curve; tested in HEK293T cells; also: read-out not given here; potency is read from the fitted curve at half-maximal effect; nearly all actives have a fitted effect of over 45% in size
Vaccinia Venus: inhibitors of vaccinia virus (Venus reporter). Vaccinia virus Venus reporter expression, fluorescence. Potency, µM (top dose mostly 36.5 µM), inactives show at the top dose activity change, negative = inhibition, hits mostly inhibitors. hit rate 0.46% among 330,000. AID 720580; calls by dose curve; tested in A549 cells; also: potency is read from the fitted curve at half-maximal effect; nearly all actives have a fitted effect of over 30% in size
The depositor's hits bear a star; i = inactive; ? = inconclusive; . = no result given; [ ] = another dose, or the depositor's remark. % is scaled to controls: 0 for no effect and ±100 for the full control effect.

SMILES	HCMV inh	HCV inhibitor	Vaccinia mCherry	FMDV antiviral	Vaccinia Venus
c1ccc(-c2ccc(-c3nc(-c4ccncc4)no3)cc2)cc1	-71.8*	-23.8%	-11.7%	.	-4.5%
COc1ccccc1N1CCN(C(=O)C(C)N(c2ccc(C)c(C)c2)S(C)(=O)=O)CC1 (stereo unspecified)	-15.1	?	.	35.5µM*	-22.6%
O=C(Nc1cccnc1)Nc1cc(Cl)cc(Cl)c1	-60.9*	?	-26.6%	?	?
CN(C(=O)c1cc2c(=O)oc3ccccc3c2s1)c1ccc(F)cc1	-5.1	.	-14.2%	-11.9%	-15.8%
CCNc1nc(NCC)nc(N/N=C/c2ccc(Br)cc2)n1	?	11.2µM*	-29.5%	?	-23.7%
CC(O)(c1ccccc1)c1nc(/C=C/c2ccccc2)cs1 (stereo unspecified)	-8.5	.	i	-4.8%	0.9%
N#CN(CC(N)=O)c1nc(N2CCCCC2)nc(N2CCCCC2)n1	-2.7	10µM*	.	0.0%	-6.3%
CN(C)CC(C)(O)c1ccc2c(c1)CN(Cc1cn(C)c3ccccc13)CCO2 (stereo unspecified)	.	.	-12.0%	-11.5%	12.2%
COc1ccc(C(=O)Nc2ccccn2)cc1S(=O)(=O)N1CCOCC1	24.4	3.0%	i	-9.1%	-13.3%
Cc1ccc(C)c(NC(=S)Nc2cccc3cnccc23)c1	-34.1	?	?	-21.2%	0.1%
COc1cccc(CNC(=O)COc2cc3c(c4oc(=O)cc(C)c24)CCC(C)(C)O3)c1	?	1.41µM*	-5.8%	?	-2.2%
CCOc1ccc(OCC)c(S(=O)(=O)NCCOC23CC4CC(CC(C4)C2)C3)c1	-73.4*	10µM*	-14.4%	-22.6%	?
CC1Cc2ccccc2N1c1ncnc2c1nnn2Cc1ccccc1 (stereo unspecified)	?	11.2µM*	.	-26.1%	.
Cc1cc(N(C)C)cc(C)c1C=O	.	.	-12.1%	.	-11.1%
OC(c1ccccc1)(c1nc(-c2ccc3ccccc3c2)cs1)C(F)(F)F (stereo unspecified)	-83.1*	.	-14.8%	3.2%	7.9%
Cc1ccccc1Cn1c(SCc2ccc(C(=O)NC3CCCCC3)cc2)nc2ccncc21	11.1	.	-19.7%	1.0%	-19.7%
O=C(Nc1ccc(S(=O)(=O)N2CCCC2)cc1)c1cnccn1	-2.7	?	i	-21.8%	-0.4%
Cc1ccc(C(=O)c2oc3ccccc3c2NC(=O)c2cc(-c3cc(C)ccc3O)n[nH]2)cc1	-62.7*	-29.9%	-11.2%[7.34 µM]	-15.3%	-14.4%[7.34 µM]
C=CCNC(=O)c1onc(CSc2cc(C)cc(C)c2)c1C(=O)NCC=C	?	?	3.16µM*	-26.4%	.
Cc1ccc2cc(C=C(C#N)C#N)c(N3CCCCC3)nc2c1	51.5	?	-18.8%	.	-9.5%
COCCn1c(C)cc(C(=O)CSc2nc3ccccc3s2)c1C	-83.4*	10µM*	?	15.8µM*	-28.8%
NC(=S)N/N=C/c1c(O)ccc2ccccc12	?	?	.	2.1%	.
Cc1ccc(-n2c(=O)c3c(c4cc(C)ccc4n3C)n(CC(=O)Nc3ccc(F)cc3)c2=O)cc1	-75.1*	.	-23.6%	-1.4%	-20.0%
C=CCn1c(SCC(=O)c2cccs2)nnc1-c1cccc(OC)c1	19.7	0.0%	-17.5%	.	-8.6%
CN(C)CCCn1c(SCC(=O)Nc2nc(-c3cccc(Br)c3)cs2)nc2ccccc2c1=O	?	10µM*	-12.7%	-13.4%	-9.1%
Cc1nc2ccccc2n1Cc1ccccc1	-36.0	?	.	-21.2%	.
COc1ccc(N2C(=O)CS(=O)(=O)C23C(=O)N(Cc2ccc(F)cc2)c2ccc(C)cc23)cc1 (stereo unspecified)	-1.5	.	-0.8%	0.0%	12.1%
O=C(N/N=C/c1ccc[nH]1)c1ccccc1OCc1ccc(F)cc1	?	-21.6%	-17.2%	-22.5%	10.3%
COc1ccccc1OCC(=O)Nc1nc2c(s1)CCCC2	-66.9*	-4.7%	.	19.5%	.
Cc1ccc(Cl)cc1-n1nnc(-c2nc(-c3ccc4c(c3)OCO4)no2)c1C	43.5	.	-16.4%	-11.4%	-3.6%
